Where a name gives a salt, the structure may show the parent alone. ± gives the standard deviation or the standard deviation of the averaged measurements.
Key:
Conditions in all cases: 25 µM; exposure: 24-48 hpf
[1] = test system: Danio rerio Tg(wt1b:EGFP) embryo, pronephros; assay: glomerular separation, fold change vs DMSO control; higher = glomeruli further apart (abnormal)
Summary of the method: (§1)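 Dechorionated Tg(wt1b:EGFP) zebrafish embryos were incubated at 28.5°C from 24 to 48 hpf with 25 μM compound in HEPES-buffered E3 containing 0.5% DMSO and 0.003% PTU. Distances and angles between 16 manually set points on maximum projections of dorsal pronephros images were measured in Fiji, with values over 2 SD from the feature mean excluded. Each feature is a fold change relative to the mean of same-day DMSO-treated embryos.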

[2] = test system: Danio rerio Tg(wt1b:EGFP) embryo, pronephros; assay: glomerular width (mean of left and right), fold change vs DMSO control; higher = wider glomerulus
Summary of the method: as §1

[3] = test system: Danio rerio Tg(wt1b:EGFP) embryo, pronephros; assay: fraction of imaged embryos annotated as normal kidney; higher = less nephrotoxic; extreme values may be limits of the assay
Summary of the method: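 Tricaine-anaesthetised Tg(wt1b:EGFP) zebrafish larvae were oriented dorsally in agarose-filled 96-well plates, and their pronephroi were recorded by widefield fluorescence at 470 nm in 10 z-slices. Before this, the dechorionated embryos had been exposed in 12-well plates to 25 μM compound in 0.5% DMSO and 5 mM HEPES-buffered E3 with 0.003% PTU, from 24 to 48 hpf at 28.5°C. Maximum projections were annotated manually for each embryo, and the read-out is the fraction per treatment classed as normal kidney.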

[4] = test system: Danio rerio Tg(wt1b:EGFP) embryo, pronephros; assay: pronephric angle neck segment to proximal convoluted tubule (mean of left and right), fold change vs DMSO control; higher = larger pronephric angle
Summary of the method: as §1

SMILES	glomerular separation [1]	glomerular width [2]	fraction of imaged embryos annotated as normal kidney [3]	pronephric angle neck segment [4]
O=C(N[C@H](CO)[C@H](O)c1ccc([N+](=O)[O-])cc1)C(Cl)Cl [Chloramphenicol]	1.33 ± 0.57	0.954 ± 0.035	1	0.935 ± 0.052
Clc1ccc(Cn2c(CN3CCCC3)nc3ccccc32)cc1 [Clemizole hydrochloride]	1.13 ± 0.35	1.03 ± 0.036	0.545	1.02 ± 0.08
CC(C)(C)NC[C@H](O)COc1ccccc1C1CCCC1 [Penbutolol sulfate]	0.661 ± 0.15	0.988 ± 0.02	0.917	1.02 ± 0.02
CC(CN(C)C)CN1c2ccccc2Sc2ccccc21 (stereo unspecified) [Trimeprazine tartrate]	0.739 ± 0.27	0.9878 ± 0.0068	0.833	1.01 ± 0.0053
C[C@@H](O)[C@H]1C(=O)N2C(C(=O)O)=C(SCCNC=N)C[C@H]12 [Imipenem]	0.805 ± 0.16	1.091 ± 0.01	1	0.951 ± 0.015
CC(C)C(=O)c1c(C(C)C)nn2ccccc12 [Ibudilast]	0.785 ± 0.21	0.92 ± 0.051	1	1.01 ± 0.036
CCCCC1C(=O)N(c2ccccc2)N(c2ccccc2)C1=O [Phenylbutazone]	5.01 ± 1.6	0.552 ± 0.0084	0	1.67 ± 0.032
CN1CCCC(CC2c3ccccc3Sc3ccccc32)C1 (stereo unspecified) [Metixene hydrochloride]	0.961 ± 0.25	1 ± 0.021	1	0.953 ± 0.044
Cc1nnc(NS(=O)(=O)c2ccc(N)cc2)s1 [Sulfamethizole]	0.838 ± 0.34	1.06 ± 0.087	0.667	1.06 ± 0.028

From the supplement of paper PMC7366291
